The values that follow come from PubChem BioAssay (NCI).

Test systems include T-47D breast; BT-549 breast; MDA-MB-435 melanoma; SW-620 colon; MCF7 breast; HCT-116 colon; HCC-2998 colon; KM12 colon.
Holding throughout (test): NCI-60 one-dose screen, 48 h (100 = growth as untreated, 0 = no growth, -100 = all killed)
What all share (conditions): 10 µM unless noted

Each structure is given as a SMILES string. The panel holds about 83,000 compounds, 20% with a hit somewhere; the sample as a whole holds those more often.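 Activity criterion: percent growth below 10, measured after cells in 96-well plates were exposed to a single compound concentration for 48 hours.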 A number with no mark means an inactive call. Activity calls are given as the source filed them.

Consider `CCSc1nc(-c2ccco2)n2nc(-c3ccco3)cc2n1`, for which the growth with T-47D breast is 22.9%; with BT-549 breast it was 107%; with MDA-MB-435 melanoma it was 111%; in the assay on SW-620 colon, 95.5%; in the assay on MCF7 breast, 22.6%; in the assay on HCT-116 colon it was 93.4%. Also, the growth with HCC-2998 colon was 83.7%; with KM12 colon, 63.8%.
As to `COc1cc(/C=C/C(=O)c2c(C)n([O-])c3ccc(Cl)cc3[n+]2=O)cc(OC)c1OC`, the growth is 58.6% in the assay on T-47D breast; 53.8% with BT-549 breast; 84.1% in the assay on MDA-MB-435 melanoma; 82.2% in the assay with SW-620 colon; 42.2% in the assay with MCF7 breast; 62.6% in the assay with HCT-116 colon. In addition, the growth in the assay on HCC-2998 colon is 106%; in the assay with KM12 colon, 96.2%.
Take `O=C(CNC(=O)c1cccc2ccccc12)Nc1ccccc1Oc1cccc(O)c1`: the growth in the assay on T-47D breast is 42.3% [5 µM]; with BT-549 breast it was 18.7% [5 µM]; with MDA-MB-435 melanoma, -48% [5 µM] (active); with SW-620 colon, 20.3% [5 µM]; in the assay on MCF7 breast, 20.5% [5 µM]; in the assay with HCT-116 colon it was 8.18% [5 µM] (active). Moreover, the results for the growth with HCC-2998 colon and in the assay with KM12 colon were 58.3% [5 µM] and 22.8% [5 µM], respectively.
In the case of `[N-]=[N+]=NCc1cccc(/C(O)=C/C(=O)C(=O)O)c1`, the growth was 86.6% in the assay with T-47D breast; 113% with BT-549 breast; 140% in the assay on MDA-MB-435 melanoma; 94.9% in the assay on SW-620 colon; 98.6% in the assay with MCF7 breast; 91.3% in the assay on HCT-116 colon. In addition, the growth with HCC-2998 colon was 88.5%; in the assay with KM12 colon, 97.4%.
Take `C[C@H]1O[C@@H](O[C@H]2[C@@H](O)C[C@H](O[C@H]3[C@@H](O)C[C@H](O[C@H]4CC[C@]5(C)C6CC[C@]7(C)[C@@H](C8=CC(=O)OC8)CC[C@]7(O)C6CC[C@@H]5C4)O[C@@H]3C)O[C@@H]2C)C[C@H](O)[C@@H]1O` (stereo partly drawn): the growth in the assay on T-47D breast was -44.5% (active); with BT-549 breast it was -92.5% (active); with MDA-MB-435 melanoma, -100% (active); in the assay on SW-620 colon, -100% (active); with MCF7 breast, -41.2% (active); in the assay on HCT-116 colon, -96.7% (active). Further, the results for the growth in the assay on HCC-2998 colon and with KM12 colon were -90.8% (active) and -100% (active), respectively.
Regarding `Cc1cccc2nnc(-c3ccccc3)n12`, the growth is 115% with T-47D breast; 98.9% in the assay on BT-549 breast; 112% with MDA-MB-435 melanoma; 112% with SW-620 colon; 97% in the assay with MCF7 breast; 104% in the assay with HCT-116 colon. The growth in the assay with HCC-2998 colon is 102%; in the assay with KM12 colon, 108%.
As for `COc1ccc(C(=O)/C=C/c2ccc(C)cc2)cc1OC`, the growth in the assay on T-47D breast was 59.3%; with BT-549 breast, 89.8%; with MDA-MB-435 melanoma, 97.1%; with SW-620 colon, 24.7%; with MCF7 breast it was 35.5%; with HCT-116 colon it was 30.1%. Further, the growth in the assay with HCC-2998 colon was 90.1%; with KM12 colon, 20.1%.
Consider `O=C1/C(=C\c2coc3ccccc3c2=O)c2ccccc2N1c1c(Cl)cccc1Cl`, for which the growth in the assay on T-47D breast is 30%; with BT-549 breast it was 41.1%; in the assay on MDA-MB-435 melanoma, 14.5%; in the assay with SW-620 colon, 35%; in the assay with MCF7 breast, 31.6%; in the assay with HCT-116 colon it was 35.6%. Further, the growth in the assay on HCC-2998 colon is 53%; with KM12 colon, 27.1%.
`Nc1ccccc1C#Cc1ccccc1C#Cc1ccc(OCCCCCCOc2ccc(C#Cc3ccccc3C#Cc3ccccc3N)cc2)cc1`: the growth is 90.1% in the assay on T-47D breast; 104% in the assay on BT-549 breast; 97.5% in the assay on MDA-MB-435 melanoma; 98.9% with SW-620 colon; 74.7% in the assay on MCF7 breast; 110% in the assay on HCT-116 colon. The growth with HCC-2998 colon was 95.5%; in the assay on KM12 colon, 113%.
As to `COc1cccc(N2CCN(c3cccc(C)n3)CC2)c1`, the growth was 115% with T-47D breast; 105% in the assay on BT-549 breast; 95.1% with MDA-MB-435 melanoma; 110% in the assay with SW-620 colon; 95.4% in the assay on MCF7 breast; 91% in the assay on HCT-116 colon. Moreover, the growth was 107% in the assay on HCC-2998 colon and 110% with KM12 colon.
With `O=[N+]([O-])c1ccc2[nH]cc(-c3c4ccccc4cc4[nH]c5ccc([N+](=O)[O-])cc5c34)c2c1`, the growth with T-47D breast was -10.2% (active); in the assay with BT-549 breast, 19.2%; with MDA-MB-435 melanoma, -11.6% (active); with SW-620 colon it was 28%; in the assay on MCF7 breast it was 8.11% (active); in the assay with HCT-116 colon, 9.37% (active). Moreover, the results for the growth with HCC-2998 colon and in the assay with KM12 colon were 57.6% and 5.55% (active), respectively.
Take `CCCCCCC(CC#N)(CCC)CCCC` (stereo not drawn): the growth in the assay on T-47D breast was 112%; in the assay with BT-549 breast, 120%; in the assay on MDA-MB-435 melanoma, 103%; with SW-620 colon, 107%; with MCF7 breast, 96.1%; in the assay with HCT-116 colon it was 104%. Besides, the growth is 110% with HCC-2998 colon and 111% in the assay with KM12 colon.
Regarding `N#Cc1c(NC(=O)c2ccco2)[n+]([O-])c2ccccc2[n+]1[O-]`, the growth in the assay with T-47D breast was 90.8%; in the assay with BT-549 breast, 92.9%; with MDA-MB-435 melanoma, 107%; in the assay with SW-620 colon, 107%; in the assay on MCF7 breast, 71.3%; in the assay on HCT-116 colon, 93.8%. For the same compound, the growth with HCC-2998 colon was 98.3%; with KM12 colon it was 109%.
On to `C[C@]12CC[C@H](O)CC1=CC[C@@H]1[C@@H]2CC[C@]2(C)C(c3cccnc3)=CC[C@@H]12`, for which the growth in the assay on T-47D breast was 55.6%; with BT-549 breast, 59.5%; in the assay on MDA-MB-435 melanoma it was 19.8%; in the assay with SW-620 colon, 72.7%; with MCF7 breast, 61.4%; with HCT-116 colon, 58.7%. Further, the growth is 74.6% with HCC-2998 colon and 52.8% with KM12 colon.
Consider `CN[C@@H]1C(OC2[C@H](O[C@H]3[C@H](O)[C@@H](O)[C@H](N=C(N)N)[C@@H](O)[C@@H]3N=C(N)N)OC(C)[C@]2(O)CO)OC(CO)C(O)C1O` (stereo partly drawn), for which the growth in the assay on T-47D breast is 111%; in the assay on BT-549 breast it was 112%; in the assay on MDA-MB-435 melanoma, 102%; in the assay with SW-620 colon, 104%; in the assay with MCF7 breast, 111%; in the assay on HCT-116 colon, 105%. For the same compound, the growth in the assay with HCC-2998 colon was 97.5%; in the assay with KM12 colon it was 110%.
As to `COC(=O)N/N=C/c1coc2ccc(Cl)cc2c1=O`, the growth with T-47D breast was 83%; with BT-549 breast it was 82.5%; with MDA-MB-435 melanoma, 103%; with SW-620 colon it was 101%; in the assay on MCF7 breast, 88.9%; in the assay with HCT-116 colon it was 95.5%. In addition, the results for the growth in the assay with HCC-2998 colon and in the assay on KM12 colon were 101% and 94%, respectively.
